# Reference: the supplement of paper PMC8728848
# This is one part of a sample in which the strongest signals are shown more often than they occur.
# Assays:
# Assay in all cases: glycan array binding signal (z-score within array); higher = stronger binding
# Details in all cases: glycan notation: IUPAC condensed, linker removed
# [1] = biological target: Fuc(a1-2)Gal(b1-3)GlcNAc(b1-3)Gal(b1-4)Glc
# Method in brief: (§1)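 Glycan array binding is given as a within-array Z-score, which can be read as non-binding when negative. The arrays, 3228 of them, came from the Consortium for Functional Glycomics database and were retained only where the protein sequence was available. Z-scores were averaged across arrays of the same protein sequence at different concentrations or buffers and across linkers.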
# [2] = biological target: Fuc(a1-2)Gal(b1-3)GlcNAc(b1-3)[Gal(b1-4)GlcNAc(b1-6)]Gal(b1-4)Glc
# Method in brief: as §1
# [3] = biological target: Fuc(a1-2)Gal(b1-4)GlcNAc(b1-2)[Fuc(a1-2)Gal(b1-4)GlcNAc(b1-4)]Man(a1-3)[Fuc(a1-2)Gal(b1-4)GlcNAc(b1-2)Man(a1-6)]Man(b1-4)GlcNAc(b1-4)GlcNAc
# Method in brief: as §1
# [4] = biological target: Fuc(a1-2)Gal6S(b1-4)Glc6S
# Method in brief: as §1
# Fuc(a1-2)[Gal(a1-3)]Gal = biological target: Fuc(a1-2)[Gal(a1-3)]Gal
# Method in brief: as §1
# [5] = biological target: Fuc(a1-2)[Gal(a1-3)]Gal(b1-3)GlcNAc
# Method in brief: as §1
# [6] = biological target: Fuc(a1-2)[GalNAc(a1-3)]Gal(b1-4)GlcNAc
# Method in brief: as §1
# [7] = biological target: Fuc(a1-2)[GalNAc(a1-3)]Gal(b1-4)GlcNAc(b1-3)GalNAc
# Method in brief: as §1
# [8] = biological target: Fuc(a1-2)[GalNAc(b1-3)]Gal
# Method in brief: as §1
# [9] = biological target: Fuc(a1-3)[Gal(b1-4)]GlcNAc(b1-4)Gal(b1-4)[Fuc(a1-3)]GlcNAc
# Method in brief: as §1
# [10] = biological target: Fuc(a1-3)[Gal(b1-4)]GlcNAc6S
# Method in brief: as §1
# [11] = biological target: Fuc(a1-3)[Gal3S(b1-4)]GlcNAc6S
# Method in brief: as §1
# [12] = biological target: Gal(a1-3)Gal(b1-3)[Fuc(a1-4)]GlcNAc(b1-2)Man(a1-3)[Gal(a1-3)Gal(b1-3)[Fuc(a1-4)]GlcNAc(b1-2)Man(a1-6)]Man(b1-4)GlcNAc(b1-4)GlcNAc
# Method in brief: as §1
# Gal(a1-3)Gal(b1-4)GlcNAc = biological target: Gal(a1-3)Gal(b1-4)GlcNAc
# Method in brief: as §1
# [13] = biological target: Gal(b1-3)GlcNAc(b1-3)Gal(b1-4)[Fuc(a1-3)]GlcNAc(b1-6)[Gal(b1-3)GlcNAc(b1-3)]Gal(b1-4)Glc
# Method in brief: as §1
# [14] = biological target: Gal(b1-3)[Neu5Ac(b2-6)]GalNAc
# Method in brief: as §1
# [15] = biological target: Gal(b1-4)GlcNAc(b1-2)Man(a1-3)[Gal(b1-4)GlcNAc(b1-2)Man(a1-6)]Man(b1-4)GlcNAc(b1-4)GlcNAc
# Method in brief: as §1
# [16] = biological target: Gal(b1-4)GlcNAc(b1-3)Gal(b1-4)GlcNAc(b1-2)Man(a1-3)[Gal(b1-4)GlcNAc(b1-3)Gal(b1-4)GlcNAc(b1-2)Man(a1-6)]Man(b1-4)GlcNAc(b1-4)[Fuc(a1-6)]GlcNAc
# Method in brief: as §1
# [17] = biological target: Gal(b1-4)GlcNAc(b1-6)[Gal(b1-4)GlcNAc(b1-3)]GalNAc
# Method in brief: as §1
# Gal(b1-6)Gal = biological target: Gal(b1-6)Gal
# Method in brief: as §1
# Gal3S(b1-3)GlcNAc = biological target: Gal3S(b1-3)GlcNAc
# Method in brief: as §1
# Gal3S(b1-4)Glc = biological target: Gal3S(b1-4)Glc
# Method in brief: as §1
# Gal3S(b1-4)Glc6S = biological target: Gal3S(b1-4)Glc6S
# Method in brief: as §1
# Gal3S(b1-4)GlcNAc = biological target: Gal3S(b1-4)GlcNAc
# Method in brief: as §1
# Gal3S(b1-4)GlcNAc6S = biological target: Gal3S(b1-4)GlcNAc6S
# Method in brief: as §1
# [18] = biological target: Gal3S(b1-4)[Fuc(a1-3)]GlcNAc6S
# Method in brief: as §1
# GalNAc(a1-3)Gal = biological target: GalNAc(a1-3)Gal
# Method in brief: as §1
# GalNAc(b1-3)GalNAc = biological target: GalNAc(b1-3)GalNAc
# Method in brief: as §1
# GalNAc3S(b1-4)GlcNAc = biological target: GalNAc3S(b1-4)GlcNAc
# Method in brief: as §1
# Glc(b1-4)Glc = biological target: Glc(b1-4)Glc
# Method in brief: as §1
# [19] = biological target: GlcNAc(a1-4)Gal(b1-3)GlcNAc
# Method in brief: as §1
# [20] = biological target: GlcNAc(b1-3)Gal(b1-4)GlcNAc(b1-3)Gal(b1-4)GlcNAc(b1-3)Gal(b1-4)GlcNAc(b1-2)[GlcNAc(b1-3)Gal(b1-4)GlcNAc(b1-3)Gal(b1-4)GlcNAc(b1-3)Gal(b1-4)GlcNAc(b1-6)]Man(a1-6)[GlcNAc(b1-3)Gal(b1-4)GlcNAc(b1-3)Gal(b1-4)GlcNAc(b1-3)Gal(b1-4)GlcNAc(b1-2)Man(a1-3)]Man(b1-4)GlcNAc(b1-4)[Fuc(a1-6)]GlcNAc
# Method in brief: as §1
# [21] = biological target: Man(a1-2)Man(a1-2)Man(a1-6)[Man(a1-3)]Man
# Method in brief: as §1
# [22] = biological target: Man(a1-2)Man(a1-3)[Man(a1-6)]Man(a1-6)[Man(a1-2)Man(a1-3)]Man(b1-4)GlcNAc(b1-4)GlcNAc
# Method in brief: as §1
# [23] = biological target: Neu5Ac(a2-3)Gal(b1-3)GalNAc(b1-4)[Neu5Ac(a2-8)Neu5Ac(a2-3)]Gal(b1-4)Glc
# Method in brief: as §1
# [24] = biological target: Neu5Ac(a2-3)Gal(b1-3)GlcNAc(b1-3)Gal(b1-3)GlcNAc
# Method in brief: as §1
# [25] = biological target: Neu5Ac(a2-3)Gal(b1-3)[GlcNAc(b1-6)]GalNAc
# Method in brief: as §1
# [26] = biological target: Neu5Ac(a2-3)Gal(b1-4)GlcNAc(b1-2)Man(a1-3)[Neu5Ac(a2-3)Gal(b1-4)GlcNAc(b1-2)Man(a1-6)]Man(b1-4)GlcNAc(b1-4)GlcNAc
# Method in brief: as §1
# [27] = biological target: Neu5Ac(a2-3)Gal(b1-4)GlcNAc(b1-3)Gal(b1-4)GlcNAc(b1-3)Gal(b1-4)GlcNAc
# Method in brief: as §1
# [28] = biological target: Neu5Ac(a2-3)Gal(b1-4)GlcNAc(b1-3)Gal(b1-4)GlcNAc(b1-3)[Neu5Ac(a2-3)Gal(b1-4)GlcNAc(b1-3)Gal(b1-4)GlcNAc(b1-6)]GalNAc
# Method in brief: as §1
# [29] = biological target: Neu5Ac(a2-3)Gal(b1-4)[Fuc(a1-3)]GlcNAc6S
# Method in brief: as §1
# [30] = biological target: Neu5Ac(a2-6)Gal(b1-4)GlcNAc(b1-3)Gal(b1-4)GlcNAc(b1-3)[Neu5Ac(a2-6)Gal(b1-4)GlcNAc(b1-3)Gal(b1-4)GlcNAc(b1-6)]GalNAc
# Method in brief: as §1
# Neu5Ac(a2-6)GalNAc = biological target: Neu5Ac(a2-6)GalNAc
# Method in brief: as §1
# [31] = biological target: Neu5Ac(a2-8)Neu5Ac(a2-3)Gal(b1-4)GlcNAc
# Method in brief: as §1
# [32] = biological target: Neu5Ac(a2-8)Neu5Ac(a2-8)Neu5Ac(a2-3)[GalNAc(b1-4)]Gal(b1-4)Glc
# Method in brief: as §1
# [33] = biological target: Neu5Gc(a2-3)Gal(b1-4)GlcNAc(b1-3)Gal(b1-4)GlcNAc(b1-2)Man(a1-3)[Neu5Gc(a2-3)Gal(b1-4)GlcNAc(b1-3)Gal(b1-4)GlcNAc(b1-2)Man(a1-6)]Man(b1-4)GlcNAc(b1-4)GlcNAc
# Method in brief: as §1
# [34] = biological target: Neu5Gc(a2-8)Neu5Gc(a2-3)Gal(b1-4)GlcNAc
# Method in brief: as §1
# [35] = biological target: Neu5Gc(a2-8)Neu5Gc(a2-3)Gal(b1-4)GlcNAc(b1-3)Gal(b1-4)GlcNAc
# Method in brief: as §1
binder,measurement,setting,value
"MAA (Maackia amurensis), P0DKL3 (protein) MATSNSKPTQVLLATFLTFFFLLLNNVNSSDELSFTINNFVPNEADLLFQGEASVSSTGVLQLTRVENGQPQKYSVGRALYAAPVRIWDNTTGSVASFSTSFTFVVKAPNPDITSDGLAFYLAPPDSQIPSGSVSKYLGLFNNSNSDSSNQIVAVELDTYFAHSYDPWDPNYRHIGIDVNGIESIKTVQWDWINGGVAFATITYLAPNKTLIASLVYPSNQTTFSVAASVDLKEILPEWVRVGFSAATGYPTEVETHDVLSWSFTSTLEANCDAATENNVHIARYTA",glycan array binding signal (z-score),[1],-0.221
same,glycan array binding signal (z-score),[2],-0.262
same,glycan array binding signal (z-score),[3],-0.059
same,glycan array binding signal (z-score),[4],-0.191
same,glycan array binding signal (z-score),Fuc(a1-2)[Gal(a1-3)]Gal,-0.152
same,glycan array binding signal (z-score),[5],-0.153
same,glycan array binding signal (z-score),[6],-0.228
same,glycan array binding signal (z-score),[7],-0.128
same,glycan array binding signal (z-score),[8],-0.178
same,glycan array binding signal (z-score),[9],-0.094
same,glycan array binding signal (z-score),[10],-0.2
same,glycan array binding signal (z-score),[11],2.89
same,glycan array binding signal (z-score),[12],0.162
same,glycan array binding signal (z-score),Gal(a1-3)Gal(b1-4)GlcNAc,-0.243
same,glycan array binding signal (z-score),[13],-0.145
same,glycan array binding signal (z-score),[14],-0.219
same,glycan array binding signal (z-score),[15],-0.204
same,glycan array binding signal (z-score),[16],0.122
same,glycan array binding signal (z-score),[17],-0.204
same,glycan array binding signal (z-score),Gal(b1-6)Gal,-0.212
same,glycan array binding signal (z-score),Gal3S(b1-3)GlcNAc,1.5
same,glycan array binding signal (z-score),Gal3S(b1-4)Glc,5.2
same,glycan array binding signal (z-score),Gal3S(b1-4)Glc6S,6.87
same,glycan array binding signal (z-score),Gal3S(b1-4)GlcNAc,6.25
same,glycan array binding signal (z-score),Gal3S(b1-4)GlcNAc6S,4.71
same,glycan array binding signal (z-score),[18],7.75
same,glycan array binding signal (z-score),GalNAc(a1-3)Gal,-0.197
same,glycan array binding signal (z-score),GalNAc(b1-3)GalNAc,-0.186
same,glycan array binding signal (z-score),GalNAc3S(b1-4)GlcNAc,2.31
same,glycan array binding signal (z-score),Glc(b1-4)Glc,-0.161
same,glycan array binding signal (z-score),[19],-0.226
same,glycan array binding signal (z-score),[20],0.282
same,glycan array binding signal (z-score),[21],-0.236
same,glycan array binding signal (z-score),[22],-0.2
same,glycan array binding signal (z-score),[23],-0.163
same,glycan array binding signal (z-score),[24],-0.173
same,glycan array binding signal (z-score),[25],-0.229
same,glycan array binding signal (z-score),[26],1.17
same,glycan array binding signal (z-score),[27],1.27
same,glycan array binding signal (z-score),[28],1.22
same,glycan array binding signal (z-score),[29],-0.236
same,glycan array binding signal (z-score),[30],0.454
same,glycan array binding signal (z-score),Neu5Ac(a2-6)GalNAc,-0.257
same,glycan array binding signal (z-score),[31],0.479
same,glycan array binding signal (z-score),[32],-0.155
same,glycan array binding signal (z-score),[33],2.07
same,glycan array binding signal (z-score),[34],0.744
same,glycan array binding signal (z-score),[35],1.13
